Inconclusive results are not listed. Calls of active or inactive are those of the source. Unless noted, calls come from the whole dose curve; as a rule, active = well fitted curve in the direction sought with a large enough effect; inconclusive = small, poorly fitted or top-dose-only effect, or another doubt; inactive = no such curve, though single readings can be large; an effect the other way counts as inactive or inconclusive.

Assay [1] in a line: Primary qHTS for small molecule stabilizers of the endoplasmic reticulum resident proteome: Secreted ER Calcium Modulated Protein (SERCaMP) assay (AID 1508630). Note: % is set by controls: 0 for no effect and ±100 for the full control effect. The procedure, abridged: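 The SH-SY5Y reporter protocol was run at 3 concentrations up to 38.3 uM (primary) or 11 concentrations (follow-up): 16 h compound, 100 nM thapsigargin for 4 h, then extracellular luciferase luminescence.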
(In general: qHTS replaces the single test concentration by a dilution series.)

Assay [2] addresses Cytochrome P450 2D6 (Homo sapiens) (UniProt P10635). The experiment in a line: Cytochrome P450 family 2 subfamily D member 6 (CYP2D6) small molecule antagonists: luciferase biochemical (cell-free) qHTS assay (AID 1645840; active = well fitted curve in the direction sought with a large enough effect in the repeat runs; an effect the other way counts as inactive or inconclusive; note: nearly all actives have a fitted effect of over 55% in size; note: potency is the fitted concentration of half-maximal effect; for activity change, negative = inhibition: % is set by controls: 0 for no effect and ±100 for the full control effect). The procedure, abridged: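 P450-Glo CYP2D6 system: proluciferin substrate converted by enzyme to luciferin, read by luminescence proportional to activity. Enzyme-substrate mix with compound 10 min at room temperature, then NADPH regeneration 1 h before detection reagent.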

Assay [3] deals with Cytochrome P450 3A4 (Homo sapiens) (UniProt P08684). The assay is described as follows: Cytochrome P450 family 3 subfamily A member 4 (CYP3A4) small molecule antagonists: luciferase qHTS assay (AID 1645841; active = well fitted curve in the direction sought with a large enough effect in the repeat runs; an effect the other way counts as inactive or inconclusive; note: potency is the fitted concentration of half-maximal effect; nearly all actives have a fitted effect of over 45% in size). The procedure, abridged: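 P450-Glo CYP3A4 enzyme with proluciferin substrate was preincubated with DMSO-dissolved compounds for 10 min at room temperature. NADPH regeneration solution started a 1 h reaction. Detection reagent stopped it, and luminescence was read after 20 min.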

The target of assay [4] is Cytochrome P450 2C9 (Homo sapiens) (UniProt P11712). The experiment in a line: Cytochrome P450 family 2 subfamily C member 9 (CYP2C9) small molecule antagonists: luciferase biochemical (cell-free) qHTS assay (AID 1645842; active = well fitted curve in the direction sought with a large enough effect in the repeat runs; an effect the other way counts as inactive or inconclusive; note: nearly all actives have a fitted effect of over 55% in size; note: potency is the fitted concentration of half-maximal effect; for activity change, negative = inhibition: % is set by controls: 0 for no effect and ±100 for the full control effect). The procedure, abridged: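 P450-Glo CYP2C9 system: proluciferin substrate with enzyme in mix containing 0.4% BSA, 10 min at room temperature, then NADPH regeneration solution added and incubated 1 h at 37C. Detection reagent stopped reaction; luminescence read after 20 min as RLU.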

Assay [5] has as its target N-terminal Xaa-Pro-Lys N-methyltransferase 1 (Homo sapiens) (UniProt Q9BV86). The assay is described as follows: Confirmatory qHTS for Inhibitors of N-terminal methyltransferase 1 (NTMT1): MTaseGlo Assay (AID 1645874). Note: potency is the fitted concentration of half-maximal effect; nearly all actives have a fitted effect of over 65% in size. The procedure, abridged:
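SPKRIA peptide at 1 uM was methylated by 125 nM NTMT1 using 100 uM SAM over 30 min at room temperature, following a 15 min compound preincubation. Product SAH was detected luminescently.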

Assay [6] can be described thus: Primary qHTS for inhibitors of nuclear receptor binding SET domain protein 2 (NSD2) in an isogenic RCH-ACV NSD2 p.E1099K mutant (9B) (AID 1645876). Note: nearly all actives have a fitted effect of over 70% in size. Note: potency is the fitted concentration of half-maximal effect.
For assay [7], the target named is Calcium and integrin-binding protein 1 (Homo sapiens) (UniProt Q99828). The assay is described as follows: Primary qHTS for Identification of Calcium Integrin Binding Protein 1 (CIB1) Competitor (AID 1508620).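 For activity change, negative = inhibition: GST tagged CIB1 binding a fluorescein labelled alphaIIb integrin peptide tracer; top concentration of the series differs between compounds; % is set by controls: 0 for no effect and ±100 for the full control effect.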 Note: potency is the fitted concentration of half-maximal effect. The gist of the method: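 Fluorescence polarization competition: CIB1-GST (1 uM final) preincubated with compound 15 min at room temperature, then FITC-labeled alphaIIb peptide (100 nM final) added for another 15 min. Polarization read at Ex 480/Em 540.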

Assay [8] is described as follows: A High-Content qHTS Against Drug Library for the Identification of Small Molecules that Inhibit DYT1 Early Onset Primary Dystonia-Associated Cell Pathology (AID 1645839; calls by dose curve). The procedure, abridged: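 Induced EGFP-delE TorsinA cells are imaged after 48 h of compound treatment. Punctate fusion-protein distribution gives the %pathology value, while nuclei counts flag toxicity. Wild-type EGFP-hTOR1A cells define the normal pattern.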

Assay [9] in a line: Cytotoxicity counterscreen for inhibitors of SARS-CoV-2 cell entry (AID 1645845; calls by dose curve; note: nearly all actives have a fitted effect of over 50% in size; note: potency is the fitted concentration of half-maximal effect). The procedure, abridged:
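After a 15 min room-temperature ATPLite 1step step, luminescence reflected ATP remaining in HEK293-ACE2 cells exposed to compound for 1 h plus 48 h at 37 C, with percent activity set by cell and no-cell controls.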

Assay [10] can be described thus: Primary qHTS for inhibitors of nuclear receptor binding SET domain protein 2 (NSD2) in an RCH-ACV wild type WT cells (2C) (AID 1645877). Note: nearly all actives have a fitted effect of over 70% in size. Note: potency is the fitted concentration of half-maximal effect.
A short description of assay [11]: Primary qHTS to identify inhibitors of SARS-CoV-2 cell entry (AID 1645846; calls by dose curve; note: nearly all actives have a fitted effect of over 45% in size). The following applies: activity change, negative = inhibition: at 57.1 µM (top of the series) unless noted. The procedure, abridged:
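Inhibition of spike-mediated entry was scored in human ACE2-transfected Expi293F cells. Particles were MLV-pseudotyped with Wuhan-Hu-1 S carrying a 19-aa C-terminal deletion; signal was luciferase after two days, scaled between spike PP and fusion-protein-free PP.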

Assay [12] can be described thus: VSVG counterscreen qHTS to identify inhibitors of SARS-CoV-2 cell entry (AID 1645847; calls by dose curve; note: % is set by controls: 0 for no effect and ±100 for the full control effect; nearly all actives have a fitted effect of over 65% in size). The gist of the method: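 Luminescence from a luciferase reporter, normalised to bald particle and VSV-G pseudotyped particle wells, is the read-out. Cells are HEK293 expressing human ACE2, exposed to compound 1 h before a 48 h particle infection at 37 °C.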
For orientation: The purpose of a counterscreen is to sort out artefacts and off-target activity.

Sequence of Calcium and integrin-binding protein 1 (Homo sapiens) (Q99828 whole entry, looked up): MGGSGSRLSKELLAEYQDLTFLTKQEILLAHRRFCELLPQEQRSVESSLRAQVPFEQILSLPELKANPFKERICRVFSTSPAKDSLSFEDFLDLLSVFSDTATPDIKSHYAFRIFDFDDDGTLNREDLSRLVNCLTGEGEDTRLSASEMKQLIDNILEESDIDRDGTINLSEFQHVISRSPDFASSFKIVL
Sequence of Cytochrome P450 2D6 (Homo sapiens) (P10635 whole entry, looked up): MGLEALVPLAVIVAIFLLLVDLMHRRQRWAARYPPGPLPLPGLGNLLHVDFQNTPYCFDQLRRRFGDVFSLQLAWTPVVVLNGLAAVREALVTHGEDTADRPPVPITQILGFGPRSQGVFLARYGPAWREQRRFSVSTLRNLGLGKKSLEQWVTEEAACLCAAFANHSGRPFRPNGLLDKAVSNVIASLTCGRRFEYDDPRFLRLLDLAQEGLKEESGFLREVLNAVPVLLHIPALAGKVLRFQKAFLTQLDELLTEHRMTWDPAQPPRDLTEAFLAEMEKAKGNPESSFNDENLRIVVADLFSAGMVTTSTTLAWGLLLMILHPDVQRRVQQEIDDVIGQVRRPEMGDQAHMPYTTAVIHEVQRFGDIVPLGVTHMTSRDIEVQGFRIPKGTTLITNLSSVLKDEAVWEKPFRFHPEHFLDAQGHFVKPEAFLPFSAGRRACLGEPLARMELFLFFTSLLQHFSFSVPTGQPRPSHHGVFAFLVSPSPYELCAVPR
Sequence of Cytochrome P450 2C9 (Homo sapiens) (P11712 whole entry, looked up): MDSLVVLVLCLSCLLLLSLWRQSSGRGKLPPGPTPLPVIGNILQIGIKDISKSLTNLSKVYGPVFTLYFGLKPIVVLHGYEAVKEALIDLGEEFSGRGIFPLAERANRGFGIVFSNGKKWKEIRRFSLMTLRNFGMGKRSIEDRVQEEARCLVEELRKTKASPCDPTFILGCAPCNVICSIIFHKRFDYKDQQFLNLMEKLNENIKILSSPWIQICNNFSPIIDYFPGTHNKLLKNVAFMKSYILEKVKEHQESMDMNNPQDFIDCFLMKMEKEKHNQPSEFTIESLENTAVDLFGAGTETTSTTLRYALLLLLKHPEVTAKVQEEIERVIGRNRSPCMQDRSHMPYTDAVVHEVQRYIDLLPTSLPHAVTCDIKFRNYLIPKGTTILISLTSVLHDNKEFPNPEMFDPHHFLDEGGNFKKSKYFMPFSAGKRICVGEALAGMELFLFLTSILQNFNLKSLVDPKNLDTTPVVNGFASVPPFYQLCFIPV
Sequence of N-terminal Xaa-Pro-Lys N-methyltransferase 1 (Homo sapiens) (Q9BV86 whole entry, looked up): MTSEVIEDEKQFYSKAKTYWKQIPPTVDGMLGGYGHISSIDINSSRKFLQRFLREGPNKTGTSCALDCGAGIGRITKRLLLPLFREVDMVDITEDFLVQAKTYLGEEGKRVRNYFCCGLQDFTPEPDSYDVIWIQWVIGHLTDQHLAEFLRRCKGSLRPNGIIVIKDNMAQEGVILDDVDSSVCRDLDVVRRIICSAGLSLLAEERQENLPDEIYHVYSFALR
Sequence of Cytochrome P450 3A4 (Homo sapiens) (P08684 whole entry, looked up): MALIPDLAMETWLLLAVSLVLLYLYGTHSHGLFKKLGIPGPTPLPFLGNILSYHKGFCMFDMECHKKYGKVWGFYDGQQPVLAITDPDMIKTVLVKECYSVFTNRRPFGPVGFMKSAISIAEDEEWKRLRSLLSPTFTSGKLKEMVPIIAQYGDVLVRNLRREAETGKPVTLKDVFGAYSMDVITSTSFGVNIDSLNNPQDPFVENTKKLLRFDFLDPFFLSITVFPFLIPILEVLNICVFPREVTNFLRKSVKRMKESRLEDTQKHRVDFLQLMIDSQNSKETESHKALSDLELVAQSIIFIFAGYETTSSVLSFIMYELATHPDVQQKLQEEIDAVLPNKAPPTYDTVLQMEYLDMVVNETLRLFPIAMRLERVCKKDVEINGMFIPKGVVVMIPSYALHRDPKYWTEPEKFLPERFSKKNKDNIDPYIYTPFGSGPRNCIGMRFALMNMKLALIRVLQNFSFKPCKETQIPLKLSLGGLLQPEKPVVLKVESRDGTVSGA

In the case of `Cc1ccc([N+](=O)[O-])[c]2c1[O][Hg]2`, in [1], the outcome was inactive. Moreover, the Potency in assay [2] is 347 nM (active); in assay [3], 977 nM (active); in assay [4], 436 nM (active); in assay [5] it was 728 nM (active); in assay [6], 84.1 nM (active).

Turning to `COP(=S)(OC)Oc1ccc(S(N)(=O)=O)cc1`, the Potency entry in assay [7], in assay [9], in [6] and in [10] was “inactive” each time. In assay [8], the compound was classed as inactive. Besides, the Potency in [4] was 4360 nM (active).

For `CN(C)C(=S)SSC(=S)N(C)C`, the Potency was 39800 nM (active) in assay [7], 3470 nM (active) in assay [4] and 1580 nM (active) in assay [9].

`COP(=O)(OC)OC=C(Cl)Cl`: the Potency entry in [7], in assay [2], in [4], in [9], in assay [6] and in assay [10] was “inactive” each time. Further, the compound was classed as inactive in [8]. Further, the activity change, negative = inhibition in [11] was -2.57%.

Turning to `CCN(Cc1ccc(Cl)nc1)/C(=C/[N+](=O)[O-])NC`, the Potency entry in assay [7], in assay [2], in [4], in assay [6] and in assay [10] was “inactive” throughout. The outcome in [8] was inactive.

`Nc1ccc(Cl)cc1C(=O)c1ccccc1F`: the Potency result in assay [7] and in assay [6] was “inactive” throughout.

For `CN1C(=O)[C@@H](NC(=O)c2cc3ccccc3[nH]2)N=C(c2ccccc2)c2ccccc21`, the Potency result in [7], in assay [2] and in assay [6] was “inactive” each time. Moreover, the Potency in assay [4] was 2750 nM (active).

Consider `Cc1cccc(Cc2cnc[nH]2)c1C`, for which the Potency entry in [7] and in assay [9] was “inactive” throughout. Also, the compound was called inactive in assay [8]. Also, the Potency was 871 nM (active) in assay [2] and 123 nM (active) in assay [4]. The activity change, negative = inhibition in [11] is -1.14%.

For `Nc1ccccc1C(=O)OCC(O)CO` (stereo not drawn), the Potency result in assay [7], in assay [2], in assay [4], in [9], in assay [6] and in [10] was “inactive” each time. In [11], the activity change, negative = inhibition was -1.98%.

Consider `Clc1ccc(C(OCCN2CCCCC2)c2ccccc2)cc1` (stereo not drawn), for which the Potency result in assay [7], in assay [4], in assay [9] and in assay [12] was “inactive” in each case. Also, the Potency in [2] is 49 nM (active); in assay [6], 26600 nM (active); in assay [10], 26600 nM (active).

For the compound `ClCc1cccc(Cl)c1`, the Potency entry in assay [7], in [4] and in assay [6] was “inactive” in each case. Further, the outcome in assay [8] was inactive. In [2], the Potency is 20400 nM (active).

With `O=C(N[C@H]1N=C(c2ccccc2F)c2cccc3c2N(CC3)C1=O)c1cc2ccccc2[nH]1`, the Potency entry in [7], in [2] and in [9] was “inactive” in each case. Moreover, in assay [8], the compound was classed as inactive. For the same compound, the Potency in assay [4] is 6920 nM (active). Further, in [11], the activity change, negative = inhibition is -28.2%.

For `C[N+]1(CCC(C(N)=O)(c2ccccc2)c2ccccc2)CCCCC1`, the Potency result in assay [7], in assay [4] and in assay [6] was “inactive” in each case. Further, the compound was called inactive in assay [8]. For the same compound, in assay [2], the Potency is 15500 nM (active).

For `CCCCCCCCCCCC[N+](C)(C)CCOc1ccccc1`, in assay [1], the outcome was inactive.

For `Oc1ccc([C@H]2CNCc3c2ccc(O)c3O)cc1O`, the result in assay [1] was inactive. The activity change, negative = inhibition in assay [11] amounted to 1.13%. Further, in assay [5], the Potency is 18300 nM (active).

Consider `CN(C)CCc1c[nH]c2ccc(O)cc12`, for which the call in assay [8] was inactive.

Take `CCN(CC)C(C)C(=O)c1ccccc1` (stereo not drawn): the call in assay [8] was inactive.

For `O=C(CCCN1CCC(n2c(=O)[nH]c3ccccc32)CC1)c1ccc(F)cc1`, the Potency entry in assay [11] was “inactive”.

For the origin of these results see PubChem BioAssay (NCATS).
